Compound activity from PubChem BioAssay.
HCV inh: inhibitors of hepatitis C virus infection | AID 651820 | Huh7.5.1 HCVcc-Cre infection, luciferase reporter, 44 h | Potency, µM (series often up to 41.8 µM), actives largely listed as inhibitors | 340,000 tested, 3.4% active; active means well fitted inhibition curve with a large enough effect; inconclusive means small, poorly fitted or top-dose-only effect, or another doubt; inactive means no such curve, though single readings can be large or run the other way
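After 44 h co-culture of compound, cells and HCVcc-Cre (~0.5 moi), substrate is added for 15 min at room temperature and luciferase measured over 15 sec. Cells were seeded at 1,000/well and pre-cultured 4 h.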
Marburg entry inh: Marburg virus entry inhibition | Marburg virus pseudotyped entry inhibition, cell reporter | Potency, µM (series often up to 37.8 µM), hits mostly inhibitors | 300,000 tested, 1.8% active | AID 540276; calls by dose curve; tested in HEK293 cells
FMDV inh: antivirals against foot and mouth disease virus; FMDV antiviral cell-based qHTS; Potency, µM (titrated, usually from 57.9 µM), actives largely listed as inhibitors; 410,000 tested, 1.2% active; calls by dose curve; tested in HEK293T cells; further: read-out not given here; nearly all actives have a fitted effect of over 45% in size
Shiga inhibitor: inhibitors of Shiga toxin in Vero cells | AID 2315 | inhibition, % at 38.7 µM | 290,000 tested, 9.2% active | Vero cells, Shiga toxin protein synthesis inhibition reporter; in the data active means inhibition mostly above about 28%, no sharp cut-off; inactive means mostly below about 43%
Cycloheximide cs: counter-screen for Shiga toxin inhibitors: cycloheximide protein synthesis inhibition | cell reporter, cycloheximide protein synthesis inhibition counterscreen | max response, % | AID 2314 | 300,000 tested, 12% active; in the data active means max response mostly above about 13%, no sharp cut-off; inactive means mostly below about 14%; further: read at 38.3 µM for the half of the compounds with a filed dose
LASV entry inh: Lassa virus entry inhibition | Potency, µM (doses to about 37.9 µM), usual class: inhibitors | AID 540256 | 300,000 tested, 1.2% active | Lassa virus pseudotype entry inhibition, cell reporter; calls by dose curve; tested in HEK293 cells; further: nearly all actives have a fitted effect of over 50% in size
Each line names hits and unclear results; the compound was inactive in the other large screens. Compounds with a hit are over-represented: about 13% of the library has one in this group of screens.

CCCCCc1ccc(-c2ccc(Br)cc2)nc1	LASV entry inh inconclusive (no result: HCV inh, Marburg entry inh, Shiga inhibitor, Cycloheximide cs)
CC1CCc2c(sc(NC(=O)C3CCCO3)c2C#N)C1 (centres undefined)	HCV inh inconclusive, Shiga inhibitor 107, Cycloheximide cs 37, LASV entry inh inconclusive
COc1cc(OC)c(NS(=O)(=O)c2c(C(=O)N3CCCCCC3)c(C)n(C)c2C)cc1Cl	none (no result: HCV inh, Marburg entry inh, Shiga inhibitor, Cycloheximide cs)
Cc1ncc(CN2CCCC(C(=O)Nc3ccc(-c4cccc(F)c4)cc3)C2)s1 (centres undefined)	Marburg entry inh inconclusive, FMDV inh inconclusive (no result: HCV inh)
O=C(CC(=O)c1ccccc1)Nc1ccccc1C(F)(F)F	Marburg entry inh inconclusive, Cycloheximide cs 32
Cc1ccc(-c2nnc(-c3ccc(NC(=O)Cc4cccs4)cc3)o2)cc1	HCV inh inconclusive, Marburg entry inh inconclusive, LASV entry inh inconclusive
S=C1SCN(Cc2ccccn2)CN1Cc1ccco1	Marburg entry inh 9.2µM (no result: HCV inh)
CCC(=O)Nc1ccc(NC(=O)c2ccc3c(c2)OCO3)cc1	Marburg entry inh inconclusive
COc1cc(F)ccc1-c1csc(C(C)(NC(C)=O)c2ccccc2)n1 (centres undefined)	none (no result: HCV inh, Marburg entry inh, Shiga inhibitor, Cycloheximide cs, LASV entry inh)
CCOc1ccc(CCNC(=O)c2cc3ccccn3n2)cc1OCC	HCV inh 12.6µM, FMDV inh inconclusive (no result: Marburg entry inh, LASV entry inh)
Oc1ccc(/C=N/Nc2nc(-c3ccc(Cl)cc3)cc(C(F)(F)F)n2)cc1	HCV inh 13µM, Marburg entry inh 11µM, FMDV inh 25µM, LASV entry inh inconclusive
Cc1ccccc1NC(=O)CSc1nc2ccc(NC(=O)c3ccco3)cc2s1	FMDV inh inconclusive (no result: HCV inh, Shiga inhibitor, Cycloheximide cs)
COc1ccc(C2C(C(=O)/C=C/c3ccco3)=C(O)C(=O)N2CCN2CCOCC2)cc1 (centres undefined)	HCV inh 11µM, Marburg entry inh inconclusive
C=CCN(c1ccccc1Cl)S(=O)(=O)c1cccc(C(=O)NCCc2ccc(OC)cc2)c1	HCV inh inconclusive, Marburg entry inh inconclusive, LASV entry inh 12µM
CCSc1nnc(NC(=O)c2csc(C)c2)s1	Shiga inhibitor 49, Cycloheximide cs 17
CN1CCN(c2ccc(CNC(=O)C3Cc4c(-c5cccc(F)c5)ccnc4O3)cc2)CC1 (centres undefined)	none (no result: HCV inh, Marburg entry inh, Shiga inhibitor, Cycloheximide cs, LASV entry inh)
O=C1CCCC2=C1C(c1ccco1)Nc1ccc3ccccc3c12 (centres undefined)	Shiga inhibitor 45, Cycloheximide cs 33
Cc1ccc(-n2c(SCC(=O)OC(C)C)nnc2-c2ccncc2)cc1	Marburg entry inh inconclusive
NS(=O)(=O)c1ccc(CCNC(=O)c2cc(-c3ccccc3)nc3ccccc23)cc1	Marburg entry inh inconclusive, LASV entry inh inconclusive
O=C(Nc1ccc(Cc2ccncc2)cc1)c1ccc(Br)o1	Cycloheximide cs 15
CCOc1cc(/C=C2\COc3ccccc3C2=O)cc(Br)c1OCC(=O)N(C)C	HCV inh inconclusive, Marburg entry inh inconclusive, FMDV inh 10µM, LASV entry inh inconclusive
Cc1nc(SCc2ccccc2)n[nH]1	Cycloheximide cs 13 (no result: Marburg entry inh, LASV entry inh)
Cc1nc(C#N)c(NCc2ccc3c(c2)OCO3)o1	Marburg entry inh inconclusive
CCOc1ccc(N2CC(C(=O)Nc3cccc(S(=O)(=O)N4CCOCC4)c3)CC2=O)cc1 (centres undefined)	none (no result: HCV inh, Marburg entry inh, Shiga inhibitor, Cycloheximide cs, LASV entry inh)
Cc1nc2ccc(NC(=O)c3sccc3C)cc2s1	Shiga inhibitor 64, Cycloheximide cs 64, LASV entry inh inconclusive
COc1ccc(-c2cc(-c3ccc(Cl)cc3)n[nH]2)c(O)c1	HCV inh inconclusive, Shiga inhibitor 92.5, Cycloheximide cs 37.0 (no result: Marburg entry inh, LASV entry inh)
O=C(NCCc1ccccc1)C1=COCCO1	Marburg entry inh inconclusive (no result: Shiga inhibitor, Cycloheximide cs)
O=C(NC(=S)Nc1ncc(Br)cc1Br)c1cncc(Br)c1	none
N#CC1CC(c2ccccc2)Nc2cc(Cl)ccc2N1 (centres undefined)	Shiga inhibitor 69, Cycloheximide cs 37 (no result: Marburg entry inh, LASV entry inh)
CCOC(=O)C1(Cc2ccc(OC)cc2)CCN(C(=O)c2ccoc2C)CC1	Cycloheximide cs 11.2 (no result: Marburg entry inh, LASV entry inh)
O=C(CCS(=O)(=O)c1ccccc1)NCc1ccccc1	none (no result: Marburg entry inh, LASV entry inh)
Cc1[nH]c2ccccc2c1C(=O)CSc1nncn1C	none
O=C(CN1C(=O)/C(=C/c2ccccc2)SC1=S)Nc1ncc(Cc2ccccc2)s1	none
CCc1nc(Nc2ccc(O)cc2)c2oc3ccccc3c2n1	HCV inh inconclusive, Marburg entry inh inconclusive, FMDV inh inconclusive, LASV entry inh inconclusive
Cc1ccc(N2C(=O)C(Cl)=C(N3CCCCCC3)C2=O)c(C)c1	Marburg entry inh inconclusive, FMDV inh inconclusive, LASV entry inh inconclusive
COc1ccc(-c2cc(C(=O)N(C)Cc3cccc(OC)c3OC)c3ccccc3n2)cc1OC	HCV inh inconclusive, Marburg entry inh inconclusive (no result: LASV entry inh)
Cc1ccc(NCc2nnc(SCC(=O)OC3CCCCC3)o2)c(C)c1	none
COc1ccccc1NC(=O)c1nc(S(=O)(=O)Cc2ccccc2)ncc1Cl	HCV inh inconclusive, Marburg entry inh inconclusive, FMDV inh 28.2µM, LASV entry inh inconclusive
